Measured values reported in PubChem BioAssay.
Active and inactive are the calls of the source.

Columns and labels:
[1] = binders of probe aFSTL3 on microarray, primary screen, stem cell growth factor project, biochemical, small-molecule microarray, fluorescence 635/667 (AID 1064); conditions: higher = more signal;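 note: measures binding of the biotinylated anti-FSTL3 antibody to printed compounds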
[2] = binders from COS7 lysate, DM2A8 probe, primary screen, torsin A project, cell lysate, small-molecule microarray, fluorescence 635/667 (AID 1065); conditions: higher = more signal, COS7 lysate expressing mutant human TOR1A
[3] = binders of probe aFGF2 on microarray, primary screen, stem cell growth factor project, biochemical, small-molecule microarray, fluorescence 635/667 (AID 1067); conditions: higher = more signal;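 note: measures binding of biotinylated aFGF2 protein to printed compounds on slides; z-score merges feature fluorescence and signal-to-noise across triplicate slides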
[4] = binders of probe aFGF10 on microarray, primary screen, stem cell growth factor project, biochemical, small-molecule microarray, fluorescence 635/667 (AID 1071); conditions: higher = more signal;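 note: score merges 667 nm spot intensity and signal to noise from triplicate slides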
[5] = target: Neurogenic locus notch homolog protein 2 (Homo sapiens) (UniProt Q04721); test: Notch2 binders on small-molecule microarrays, primary screen, biochemical, small-molecule microarray, 635 nm fluorescence, stem cell growth factors (AID 1073); conditions: Notch2 binding, higher = more signal
Neurogenic locus notch homolog protein 2 (Homo sapiens), sequence (Q04721 whole entry, looked up, canonical isoform): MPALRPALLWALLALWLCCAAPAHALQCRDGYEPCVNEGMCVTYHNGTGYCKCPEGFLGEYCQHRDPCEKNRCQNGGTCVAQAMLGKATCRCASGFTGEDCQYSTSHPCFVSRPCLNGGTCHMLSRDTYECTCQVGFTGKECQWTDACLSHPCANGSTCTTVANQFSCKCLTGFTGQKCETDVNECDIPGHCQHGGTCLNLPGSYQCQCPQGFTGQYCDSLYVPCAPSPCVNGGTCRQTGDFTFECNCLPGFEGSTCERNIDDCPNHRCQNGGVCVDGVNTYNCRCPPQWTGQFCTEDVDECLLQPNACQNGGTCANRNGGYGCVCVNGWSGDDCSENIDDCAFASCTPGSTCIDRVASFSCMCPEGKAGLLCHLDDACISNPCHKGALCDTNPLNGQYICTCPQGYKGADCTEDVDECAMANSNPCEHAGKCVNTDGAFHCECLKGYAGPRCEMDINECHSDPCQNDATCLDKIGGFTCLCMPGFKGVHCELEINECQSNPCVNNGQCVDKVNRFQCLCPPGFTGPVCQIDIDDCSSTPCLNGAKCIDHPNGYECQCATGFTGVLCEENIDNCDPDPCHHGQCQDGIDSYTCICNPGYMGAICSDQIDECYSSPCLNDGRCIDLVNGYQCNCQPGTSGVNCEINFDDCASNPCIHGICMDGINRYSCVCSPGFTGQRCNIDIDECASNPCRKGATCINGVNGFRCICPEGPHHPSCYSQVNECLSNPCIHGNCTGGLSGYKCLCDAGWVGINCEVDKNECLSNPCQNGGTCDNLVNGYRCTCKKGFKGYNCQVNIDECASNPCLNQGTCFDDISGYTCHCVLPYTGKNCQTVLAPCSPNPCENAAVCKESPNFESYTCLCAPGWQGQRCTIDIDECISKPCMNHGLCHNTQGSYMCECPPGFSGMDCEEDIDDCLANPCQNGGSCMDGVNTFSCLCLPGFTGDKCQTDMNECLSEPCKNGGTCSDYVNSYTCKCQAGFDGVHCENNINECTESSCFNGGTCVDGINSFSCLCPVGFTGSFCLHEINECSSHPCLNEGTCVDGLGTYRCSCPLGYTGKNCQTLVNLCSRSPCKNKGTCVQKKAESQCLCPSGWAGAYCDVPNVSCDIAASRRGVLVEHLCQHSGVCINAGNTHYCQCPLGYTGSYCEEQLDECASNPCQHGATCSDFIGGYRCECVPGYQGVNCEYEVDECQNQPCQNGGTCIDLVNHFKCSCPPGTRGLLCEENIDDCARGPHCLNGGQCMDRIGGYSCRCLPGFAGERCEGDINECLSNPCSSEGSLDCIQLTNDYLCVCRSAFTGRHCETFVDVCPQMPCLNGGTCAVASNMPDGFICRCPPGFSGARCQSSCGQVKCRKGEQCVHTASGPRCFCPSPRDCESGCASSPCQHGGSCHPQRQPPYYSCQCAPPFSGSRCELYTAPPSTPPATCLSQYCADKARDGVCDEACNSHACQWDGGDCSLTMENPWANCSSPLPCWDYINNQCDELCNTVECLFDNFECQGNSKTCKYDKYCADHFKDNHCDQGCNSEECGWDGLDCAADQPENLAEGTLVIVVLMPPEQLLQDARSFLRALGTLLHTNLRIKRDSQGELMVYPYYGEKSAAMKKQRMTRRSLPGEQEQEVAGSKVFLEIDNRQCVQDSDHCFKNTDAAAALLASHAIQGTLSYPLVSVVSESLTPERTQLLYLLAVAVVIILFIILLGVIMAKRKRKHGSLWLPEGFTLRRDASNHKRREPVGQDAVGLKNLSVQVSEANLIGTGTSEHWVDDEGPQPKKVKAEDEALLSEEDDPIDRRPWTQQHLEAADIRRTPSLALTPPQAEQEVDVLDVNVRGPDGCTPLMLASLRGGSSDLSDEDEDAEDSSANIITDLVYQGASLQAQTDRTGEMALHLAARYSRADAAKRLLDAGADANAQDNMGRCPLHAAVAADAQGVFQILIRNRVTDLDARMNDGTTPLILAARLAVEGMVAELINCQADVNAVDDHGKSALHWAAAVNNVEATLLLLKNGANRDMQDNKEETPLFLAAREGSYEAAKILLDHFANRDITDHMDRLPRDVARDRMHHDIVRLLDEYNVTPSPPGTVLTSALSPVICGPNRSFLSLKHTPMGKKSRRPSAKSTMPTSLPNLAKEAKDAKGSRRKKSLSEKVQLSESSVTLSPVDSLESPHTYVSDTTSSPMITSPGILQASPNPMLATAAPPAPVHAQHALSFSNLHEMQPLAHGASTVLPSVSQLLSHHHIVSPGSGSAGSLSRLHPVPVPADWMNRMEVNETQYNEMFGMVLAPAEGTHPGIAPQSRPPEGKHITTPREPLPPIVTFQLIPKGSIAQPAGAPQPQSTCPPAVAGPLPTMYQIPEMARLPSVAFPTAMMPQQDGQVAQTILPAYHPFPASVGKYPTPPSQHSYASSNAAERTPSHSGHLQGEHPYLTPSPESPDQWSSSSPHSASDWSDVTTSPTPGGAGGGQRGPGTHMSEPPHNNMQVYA

[6] = target: Pro-neuregulin-1, membrane-bound isoform (Homo sapiens) (UniProt Q02297); test: NRG1 binders on small-molecule microarrays, primary screen, psychiatric disease protein project, biochemical, small-molecule microarray, fluorescence 635/667 (AID 1075); conditions: NRG1 binding, 635 nm fluorescence, higher = more signal;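 note: score combines 667 nm spot fluorescence with signal to noise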
Pro-neuregulin-1, membrane-bound isoform (Homo sapiens), sequence (Q02297 whole entry, looked up, the tested form may be a part, canonical isoform): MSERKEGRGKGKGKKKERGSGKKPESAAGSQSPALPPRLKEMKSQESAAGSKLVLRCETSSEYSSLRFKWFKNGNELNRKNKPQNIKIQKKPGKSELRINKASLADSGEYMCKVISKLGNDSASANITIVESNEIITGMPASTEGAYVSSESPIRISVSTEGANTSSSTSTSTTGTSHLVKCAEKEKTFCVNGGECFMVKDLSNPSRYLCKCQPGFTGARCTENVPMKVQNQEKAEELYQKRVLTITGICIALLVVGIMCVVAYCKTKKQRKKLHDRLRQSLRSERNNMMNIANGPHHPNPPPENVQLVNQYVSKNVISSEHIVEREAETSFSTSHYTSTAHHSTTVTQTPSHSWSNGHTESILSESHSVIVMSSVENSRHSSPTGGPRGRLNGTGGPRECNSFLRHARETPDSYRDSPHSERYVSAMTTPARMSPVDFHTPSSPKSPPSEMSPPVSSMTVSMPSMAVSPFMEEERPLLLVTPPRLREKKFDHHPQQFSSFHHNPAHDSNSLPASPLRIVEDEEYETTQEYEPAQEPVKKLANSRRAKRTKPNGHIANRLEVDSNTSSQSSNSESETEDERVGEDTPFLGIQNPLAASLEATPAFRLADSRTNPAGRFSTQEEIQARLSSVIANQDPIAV

[7] = test system: Neuregulin-1 EGF-like domain; test: binders of neuregulin-1 EGF-like domain, primary screen, biochemical, small-molecule microarray, 635 nm fluorescence (AID 1081); conditions: small-molecule microarray binding, higher = more signal;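 note: binding of the protein to compounds printed on small-molecule microarray slides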
[8] = FRG1 promoter luciferase signal modulators, primary screen, FRG1 inhibition for FSHD, cell-based, C2C12 myotubes, firefly/Renilla luciferase, luminescence (AID 1084); conditions: higher = more signal, called active from +8 up or from −8 down
[9] = binders of probe aFST on microarray, primary screen, stem cell growth factor project, biochemical, small-molecule microarray, fluorescence 635/667 (AID 1086); conditions: higher = more signal;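 note: score merges 667 nm fluorescence with signal-to-noise of each printed compound spot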
[10] = binders of probe aHhip on microarray, primary screen, stem cell growth factor project, biochemical, small-molecule microarray, fluorescence 635/667 (AID 1087); conditions: higher = more signal;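 note: score merges spot fluorescence at 667nm with spot signal to noise ratio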

## CC(CO)N1C(=O)[C@@H]2C3C(=O)OCCC/C=C\[C@H]3OC23C=CCN(CCN2CCOCC2)C(=O)[C@@H]13 (stereo not given in full)
[1]
  composite z-score: -0.547
[2]
  composite z-score: 0.163
[3]
  composite z-score: -0.139
[4]
  composite z-score: 0.38
[5]
  composite z-score: -0.59
[6]
  composite z-score: -0.31
[7]
  composite z-score: 0.47
[8]
  z-score: -0.55 (inactive)
[9]
  composite z-score: -0.28
[10]
  composite z-score: -0.212

## COCCCNC(=O)[C@@]1(Cc2ccccc2)N=C(c2ccc(OCCCO)cc2)O[C@H]1c1ccccc1CN=[N+]=[N-]
[1]
  composite z-score: 0.988
[2]
  composite z-score: 1.35
[3]
  composite z-score: 0.0762
[4]
  composite z-score: 0.806
[5]
  composite z-score: 1.25
[6]
  composite z-score: 1.74
[7]
  composite z-score: 1.11
[8]
  z-score: -0.989 (inactive)
[9]
  composite z-score: 1.54
[10]
  composite z-score: -0.194

## C=CCNC(=O)[C@H]1[C@@H]2C(=O)O[C@@H](c3ccccc3)[C@@H](c3ccccc3)N2[C@@H](c2ccc(O)cc2)[C@]12C(=O)Nc1ccc(C#CCCO)cc12
[1]
  composite z-score: -0.107
[2]
  composite z-score: -1.51
[3]
  composite z-score: -0.122
[4]
  composite z-score: -0.0819
[5]
  composite z-score: -0.697
[6]
  composite z-score: 1.01
[7]
  composite z-score: 0.732
[8]
  z-score: -3.71 (inactive)
[9]
  composite z-score: 0.33
[10]
  composite z-score: -0.0994

## COC(=O)c1c(CC[C@@H](CO)NC(=O)N[C@@H](Cc2ccccc2)Cn2cc(-c3ccccn3)nn2)oc(C(=O)N2CCOCC2)c1C(=O)OC
[1]
  composite z-score: -0.39
[2]
  composite z-score: -0.451
[3]
  composite z-score: -0.0348
[4]
  composite z-score: 0.218
[5]
  composite z-score: 0.303
[6]
  composite z-score: -0.0149
[7]
  composite z-score: 0.734
[8]
  z-score: 0.183 (inactive)
[9]
  composite z-score: 0.128
[10]
  composite z-score: -0.356

## C#CCN1[C@@H](Cc2ccc(O)cc2)C(=O)O[C@H](Cc2ccccc2)[C@@H]1/C=C/C1CC1
[1]
  composite z-score: -0.353
[2]
  composite z-score: 0.336
[3]
  composite z-score: -0.142
[4]
  composite z-score: 0.199
[5]
  composite z-score: -0.586
[6]
  composite z-score: -0.37
[7]
  composite z-score: 0.207
[8]
  z-score: -3.33 (inactive)
[9]
  composite z-score: 0.0959
[10]
  composite z-score: -0.279

## CC(c1ccccc1)C(O)C1C=CC2C(=O)N(c3ccccc3)C(=O)C2N1Nc1ccccc1 (stereo not given)
[1]
  composite z-score: -0.245
[2]
  composite z-score: 0.2
[3]
  composite z-score: 0.0878
[4]
  composite z-score: 1.13
[5]
  composite z-score: 1.55
[6]
  composite z-score: 1.53
[7]
  composite z-score: 1.34
[8]
  z-score: -1.41 (inactive)
[9]
  composite z-score: 1.38
[10]
  composite z-score: 0.179

## COC(=O)[C@@]1(Cc2ccc(OC)cc2)[C@H]2c3cc(C(=O)N4CCCC4)n(CCCNc4ncc(C(F)(F)F)cc4Cl)c3C[C@H]2CN1C(=O)c1ccccc1
[1]
  composite z-score: 0.965
[2]
  composite z-score: 0.103
[3]
  composite z-score: 0.578
[4]
  composite z-score: 0.583
[5]
  composite z-score: 1.7
[6]
  composite z-score: 1.71
[7]
  composite z-score: 0.709
[8]
  z-score: 2.95 (inactive)
[9]
  composite z-score: 2.32
[10]
  composite z-score: 1.31

## O=C1C2C=CC(C(O)C=Cc3ccc([N+](=O)[O-])cc3)N(n3cnnc3)C2C(=O)N1Cc1ccccc1 (stereo not given)
[1]
  composite z-score: 0.246
[2]
  composite z-score: 1.31
[3]
  composite z-score: 0.0575
[4]
  composite z-score: 0.375
[5]
  composite z-score: 1.27
[6]
  composite z-score: 1.77
[7]
  composite z-score: 1.19
[8]
  z-score: 0.422 (inactive)
[9]
  composite z-score: 1.09
[10]
  composite z-score: -0.226

## C=CCN1C(=O)[C@]2(O[C@H](CCO)[C@@H]([Si](C)(C)c3ccc(OC)cc3)[C@@H]2C)c2cc(N(C=O)c3ccccc3)ccc21
[1]
  composite z-score: 0.0147
[2]
  composite z-score: 0.109
[3]
  composite z-score: -0.0583
[4]
  composite z-score: 0.26
[5]
  composite z-score: 0.425
[6]
  composite z-score: 0.495
[7]
  composite z-score: 0.903
[8]
  z-score: -2.69 (inactive)
[9]
  composite z-score: 0.359
[10]
  composite z-score: 0.0021

## CCOC(=O)C[C@H]1[C@H](OC(=O)c2ccc(C(=O)c3ccccc3)cc2)[C@@H](NC(=O)Cc2ccc(OC)cc2)c2cc(OCCCO)ccc2N1C(=O)c1ccc2ccccc2n1
[1]
  composite z-score: -0.537
[2]
  composite z-score: 0.0267
[3]
  composite z-score: -0.0887
[4]
  composite z-score: 0.371
[5]
  composite z-score: 0.298
[6]
  composite z-score: 0.843
[7]
  composite z-score: 0.325
[8]
  z-score: -2.62 (inactive)
[9]
  composite z-score: 0.612
[10]
  composite z-score: -0.0994

## O=C1C2C=CC(C(O)c3ccc(-c4ccccc4)s3)N(Nc3ccccc3)C2C(=O)N1c1ccccc1 (stereo not given)
[1]
  composite z-score: -0.288
[2]
  composite z-score: -0.109
[3]
  composite z-score: 0.198
[4]
  composite z-score: 0.44
[5]
  composite z-score: 1.61
[6]
  composite z-score: 2
[7]
  composite z-score: 1.33
[8]
  z-score: -2.89 (inactive)
[9]
  composite z-score: 1.62
[10]
  composite z-score: -0.0618

## COCCOC(=O)N1C(=O)[C@@]2(c3cc(C#CCCO)ccc31)[C@H](c1ccc(O)cc1)N1[C@H](c3ccccc3)[C@H](c3ccccc3)OC(=O)[C@H]1[C@@H]2C(=O)N1CCN(c2ncccn2)CC1
[1]
  composite z-score: -0.788
[2]
  composite z-score: 0.325
[3]
  composite z-score: 0.005
[4]
  composite z-score: 0.792
[5]
  composite z-score: 1.44
[6]
  composite z-score: 1.49
[7]
  composite z-score: 1.24
[8]
  z-score: -0.606 (inactive)
[9]
  composite z-score: 0.437
[10]
  composite z-score: 0.783

## C[N+](C)(C)CCCC[C@@H]1NC(=O)[C@@H]2C[C@H](C(=O)NCCCCCCNC(=O)CS)[C@H](c3ccc(O)cc3)N2C1=O
[1]
  composite z-score: 0.973
[2]
  composite z-score: -0.951
[3]
  composite z-score: -0.193
[4]
  composite z-score: 0.0372
[5]
  composite z-score: -1.41
[6]
  composite z-score: 0.801
[7]
  composite z-score: 1.47
[8]
  z-score: -0.338 (inactive)
[9]
  composite z-score: -0.622
[10]
  composite z-score: 0.235

## CC(C)N1CC=CC23O[C@@H]4C=CCOC(=O)[C@@H]4[C@H]2C(=O)N(CCCCCO)[C@@H]3C1=O (stereo not given in full)
[1]
  composite z-score: -0.354
[2]
  composite z-score: 0.272
[3]
  composite z-score: -0.153
[4]
  composite z-score: -0.267
[5]
  composite z-score: -0.669
[6]
  composite z-score: 0.24
[7]
  composite z-score: 1.27
[8]
  z-score: -0.907 (inactive)
[9]
  composite z-score: -0.308
[10]
  composite z-score: -0.132

## CCOC(=O)C1=CC[C@@H](c2ccccc2)N(S(=O)(=O)c2ccc(C)cc2)[C@H]1c1ccc(CC)cc1
[1]
  composite z-score: 0.114
[2]
  composite z-score: -0.0251
[3]
  composite z-score: -0.0056
[4]
  composite z-score: 0.421
[5]
  composite z-score: 1.4
[6]
  composite z-score: 0.863
[7]
  composite z-score: 1.06
[8]
  z-score: -3.16 (inactive)
[9]
  composite z-score: 0.762
[10]
  composite z-score: -0.0618
